Bioassay records from PubChem.
The list is not random: actives were taken first. Their share in the collection is about 12%.
Pf growth 96h = inhibits malaria parasite growth, 96 h; Potency, µM (titrated, usually from 28.7 µM), usual class: inhibitors; 320,000 tested, 6.9% active; P. falciparum luciferase reporter growth, 96 h
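P. falciparum expressing integrated firefly luciferase, in erythrocytes at 2% hematocrit, 0.05% parasitemia, incubated with compounds 96 h at 37 C, 5% CO2. Growth inhibition read as loss of luminescence; two-generation exposure targets delayed-death apicoplast inhibitors.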
SARS PLpro yeast = blocks SARS-CoV papain-like protease in a yeast assay; S. cerevisiae expressing SARS-CoV PLpro, growth rescue; Potency, µM (series often up to 32.9 µM), usual class: activators; 330,000 tested, 0.19% active; AID 485353; calls by dose curve; note: nearly all actives have a fitted effect of over 55% in size
AMA1-RON2 inh = disrupts binding of P. falciparum AMA1 to RON2; AID 720542; Potency, µM (series often up to 58.2 µM), usual class: inhibitors; AlphaScreen AMA1-biotinylated RON2 peptide binding; 360,000 tested, 0.2% active; note: nearly all actives have a fitted effect of over 45% in size
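AMA1 (3D7) with his tag at 25 nM final met compounds first, then biotinylated RON2 peptide at 25 nM; detection used donor plus acceptor beads, 10 µg/mL apiece, read by AlphaScreen after 30 min at room temperature.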
HCV inh = blocks hepatitis C virus | Potency, µM (series often up to 41.8 µM), actives largely listed as inhibitors | Huh7.5.1 HCVcc-Cre infection, luciferase reporter, 44 h | 340,000 tested, 3.4% active
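After 44 h co-culture of compound, cells and HCVcc-Cre (~0.5 moi), substrate is added for 15 min at room temperature and luciferase measured over 15 sec. Cells were seeded at 1,000/well and pre-cultured 4 h.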
NS1 inh = inhibitors of influenza NS1 protein function | 270,000 tested, 0.4% active | Potency, µM (series often up to 46.1 µM); calls by dose curve; note: actives are rising curves; nearly all actives have a fitted effect of over 50% in size
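Compounds were scored for reversing the slow growth caused by influenza A NS1 in S. cerevisiae, measured by optical density at 600 nm. Assay medium contained 2% galactose at pH 6.0; NS1-free yeast of the same strain were the positive control.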
Pf growth 48h = inhibits P. falciparum growth in the first generation, 48 h; P. falciparum luciferase growth in erythrocytes, 48 h; AID 504832; Potency, µM (titrated, usually from 28.7 µM), usual class: inhibitors; 310,000 tested, 5.9% active
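Luciferase-expressing P. falciparum in infected erythrocytes (2% hematocrit, 0.1% parasitemia final) in RPMI 1640/0.5% Albumax were exposed to compound for 48 hours at 37 C, 5% CO2; growth read as luminescence.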
Of the large screens only hits and unclear results are named; the others gave an inactive call. Unless noted, calls come from the whole dose curve; as a rule, active = well fitted curve in the direction sought with a large enough effect; inconclusive = small, poorly fitted or top-dose-only effect, or another doubt; inactive = no such curve, though single readings can be large; an effect the other way counts as inactive or inconclusive.

Nc1ccc(C(=O)N/N=C/c2sc(N3CCOCC3)nc2-c2ccccc2)cc1	Pf growth 96h inconclusive, HCV inh inconclusive, Pf growth 48h inconclusive
CCC(C)(C)C1CCc2[nH]nc(C(=O)NCCCNC(=O)OC(C)(C)C)c2C1 (stereo unspecified)	Pf growth 48h 9.3µM (no result: NS1 inh)
C#CCOCCOCCOCCNc1nc(N2CCN(C(=O)[C@H]([C@@H](C)O)n3cc(CCCCN)nn3)CC2)nc(N2CCN(C(=O)[C@H](C)n3cc(CCCN=C(N)N)nn3)CC2)n1	Pf growth 96h inconclusive
CC(=O)N1CCN(c2nc(CC(C)C)c3c(c2C#N)CCC3)CC1	Pf growth 96h inconclusive, HCV inh inconclusive, Pf growth 48h inconclusive
CCOC(=O)c1c(C)[nH]c(C(=O)OCc2ccc(C)cc2)c1C	HCV inh inconclusive (no result: Pf growth 96h, SARS PLpro yeast, NS1 inh, Pf growth 48h)
NC(N)=N/N=C/c1ccc(N(c2ccccc2)c2ccccc2)cc1	Pf growth 96h 2.1µM, HCV inh inconclusive, Pf growth 48h 2.3µM
CN(C)S(=O)(=O)c1ccc(NC(=O)Cc2ccc(S(=O)(=O)N3CCOCC3)s2)cc1	Pf growth 96h 9.3µM, AMA1-RON2 inh inconclusive, Pf growth 48h inconclusive (no result: NS1 inh)
COc1ccc(NC(=S)Nc2cccc(C)n2)cc1	Pf growth 96h inconclusive, HCV inh inconclusive, Pf growth 48h 4.7µM
CN1C(=O)CCC1c1cccnc1 (stereo unspecified)	Pf growth 96h 1.07µM (no result: SARS PLpro yeast, AMA1-RON2 inh, HCV inh)
CCOC(=O)c1ccc(-n2ccnc2)c(NC(=O)c2cccc(Br)c2)c1	HCV inh inconclusive
Cc1ccc2c(c1)C1CN(C)CCC1N2C(=O)c1cn(-c2ccccc2)nc1-c1ccccc1 (stereo unspecified)	Pf growth 96h inconclusive, HCV inh inconclusive, Pf growth 48h 13µM (no result: NS1 inh)
C#CCOCCOCCOCCNc1nc(N2CCN(C(=O)Cn3cc(CCCCN)nn3)CC2)nc(N2CCN(C(=O)[C@H]([C@@H](C)CC)n3cc(CCCN=C(N)N)nn3)CC2)n1	Pf growth 96h inconclusive, Pf growth 48h 0.74µM (no result: NS1 inh)
CN(NC(=O)/C=C/C(=O)O)c1ncc(C(F)(F)F)cc1Cl	Pf growth 48h inconclusive (no result: NS1 inh)
COc1ccc([N+](=O)[O-])cc1NC(=O)Nc1ccc(OC)c(OC)c1	HCV inh 2.82µM, Pf growth 48h inconclusive
CCO[C@@H]1OC(C(=O)N2CCN(C)CC2)=C[C@H](C2CCCCC2)[C@H]1CCCO	none
CCOC(=O)CNC(=O)CSc1ncnc2c1cnn2-c1ccccc1	none
CCOc1ccc(NC(=S)N2CCC(NC(=O)c3ccccc3C)CC2)cc1	none
CC(=O)NCCc1nc2ccccc2n1Cc1cc(C)ccc1C	Pf growth 96h inconclusive, Pf growth 48h inconclusive
COc1ccc(S(=O)(=O)N2CCCC(C(=O)NCc3ccccc3)C2)cc1 (stereo unspecified)	Pf growth 48h inconclusive
CC(=O)Nc1ccccc1C(=O)C(=O)Nc1ccc(F)c(Cl)c1	Pf growth 96h inconclusive
O=C(Cc1cccc2ccccc12)N/N=C/c1ccc(Sc2cccc3cccnc23)o1	Pf growth 96h 6.6µM (no result: AMA1-RON2 inh, HCV inh, Pf growth 48h)
Cc1cc(C)n(Cc2ccc(NC(=O)c3ccc(COc4ccccc4Br)cc3)cc2)n1	Pf growth 96h inconclusive, HCV inh 4µM, Pf growth 48h inconclusive
COc1ccc(S(=O)(=O)N2CCOCC2)cc1NC(=O)C1CCN(S(=O)(=O)c2ccc(Cl)cc2)CC1	none (no result: Pf growth 96h, SARS PLpro yeast, NS1 inh, Pf growth 48h)
O=C(O)CC1(CC(=O)Nc2ccc(F)c(Cl)c2)CCCCC1	none
COCCN(Cc1ccc(OC)cc1)c1c(C)nc2ccc(C(=O)NCCc3c[nH]c4ccccc34)cn12	none (no result: Pf growth 96h, SARS PLpro yeast, HCV inh, NS1 inh, Pf growth 48h)
O=C(CSc1nnc(-c2ccco2)n1Cc1ccccc1)c1ccccc1	Pf growth 96h inconclusive
Cc1ccc2c(c1)[C@@H]1CN(C)CC[C@@H]1N2C(=O)Nc1cccc(C(F)(F)F)c1	Pf growth 96h 0.83µM, HCV inh 10µM (no result: Pf growth 48h)
CCOC(=O)C1CCN(CC(=O)Nc2cc(S(=O)(=O)N3CCCCC3)ccc2Cl)CC1	Pf growth 96h inconclusive, HCV inh inconclusive, Pf growth 48h 11.7µM (no result: NS1 inh)
COc1cc(C(=O)N/N=C/c2sc(N3CCOCC3)nc2-c2ccccc2)cc(OC)c1OC	HCV inh inconclusive (no result: NS1 inh)
O=C(Nc1ccn(Cc2c(F)c(F)cc(F)c2F)n1)c1cccc(Cn2cc([N+](=O)[O-])cn2)c1	Pf growth 96h 9.3µM (no result: Pf growth 48h)
CC(=O)c1c(C)[nH]c(C(=O)NCc2cccc(Cl)c2)c1C	HCV inh 11.2µM (no result: NS1 inh)
COc1ccc(CCNC(=O)[C@H](C)N2C(=O)N3CCc4c([nH]c5ccccc45)[C@@]3(C)C2=O)cc1	Pf growth 96h inconclusive, HCV inh 4.5µM, Pf growth 48h inconclusive
Cc1ccc(-c2cc(-c3ccccc3)cc(-c3ccccc3)[n+]2-c2ccc(C(=O)O)cc2)cc1	Pf growth 96h inconclusive, Pf growth 48h inconclusive (no result: NS1 inh)
Cn1nc(C(=O)NCc2ccc(F)cc2)cc1C(=O)NCc1ccc(F)cc1	Pf growth 96h inconclusive, Pf growth 48h inconclusive (no result: NS1 inh)
COc1ccc2[nH]c3c(c2c1)CCN1C(=O)N([C@@H](C)C(=O)NC2CCCCC2C)C(=O)[C@]31C (stereo partly specified)	Pf growth 96h 12µM, Pf growth 48h 9.3µM
CC1(C(=O)NCc2ccccc2)CCC(=O)N1C1CCN(Cc2ccccc2)CC1 (stereo unspecified)	none (no result: Pf growth 96h, SARS PLpro yeast, HCV inh, NS1 inh, Pf growth 48h)
COc1ccc(Oc2coc3cc(O)ccc3c2=O)cc1	Pf growth 96h inconclusive
Cc1oc(-c2ccccc2F)nc1CS(=O)CC(=O)NCc1ccc(Cl)cc1 (stereo unspecified)	NS1 inh inconclusive
CCc1ccccc1NC(=O)NC1CCCCCCC1	Pf growth 96h inconclusive
CCCCCc1ccc(OCCCC[n+]2cccc(C)c2)c(CCCCC)c1	HCV inh inconclusive
O=C1NC[C@@H](CCCCN2C[C@H](Cc3ccc(O)cc3)N(CCC3CCCCC3)C(=O)C2=O)N(CC2CCCCC2)C1=O	none (no result: Pf growth 96h, SARS PLpro yeast, HCV inh, NS1 inh, Pf growth 48h)
COc1ccc(Cn2c(C3CC3)nc3ccc(NC(=O)C4CC4)cc3c2=O)cc1	HCV inh inconclusive
CCOc1ccccc1CN1CCNC(=O)C1CC(=O)NCc1nc(C)cs1 (stereo unspecified)	Pf growth 96h 9.3µM, SARS PLpro yeast inconclusive (no result: HCV inh)
COc1cccc(C=NCCCN=Cc2cccc(OC)c2O)c1O	Pf growth 48h inconclusive
O=C(CSc1nnc(CNC(=O)c2c(F)cccc2F)o1)NCC1CCCO1 (stereo unspecified)	none
CC(=O)c1cccc(NC(=O)Nc2ccc3c(c2)N(C)C(=O)CS3)c1	HCV inh 3.16µM, Pf growth 48h inconclusive
CCN(CC)S(=O)(=O)c1cc(NC(=O)Cc2ccc(S(=O)(=O)N3CCOCC3)s2)ccc1Cl	HCV inh 10µM (no result: Pf growth 96h, SARS PLpro yeast, NS1 inh, Pf growth 48h)
COc1c(C)cc(C(=O)C2CCCN(Cc3ccccn3)C2)cc1C (stereo unspecified)	Pf growth 48h 2.1µM
CN(Cc1cccc(Cl)c1Cl)c1ccc(S(=O)(=O)N2CCCCC2)cc1[N+](=O)[O-]	Pf growth 96h inconclusive, AMA1-RON2 inh inconclusive, HCV inh 11µM, NS1 inh inconclusive
Cc1ccc(-c2csc3ncn(-n4c(C)ccc4C)c(=O)c23)o1	Pf growth 96h 0.74µM, Pf growth 48h 13µM
O=C(N/N=C/c1sc(N2CCOCC2)nc1-c1ccccc1)c1ccccc1Cl	Pf growth 96h inconclusive, HCV inh 8.9µM, Pf growth 48h 10µM
COc1cc(N2CCCC2)c(OC)cc1C=O	HCV inh 11µM
CCc1ccccc1NC(=O)C1CCN(S(C)(=O)=O)CC1	none (no result: Pf growth 96h, SARS PLpro yeast, NS1 inh, Pf growth 48h)
CCN(CC)c1ccc(C2Nc3cccc4cccc(c34)N2)c(O)c1	HCV inh 11µM, Pf growth 48h 3.7µM
CCn1c(SCC(=O)c2ccc(Cl)cc2)nnc1C(C)C	Pf growth 96h inconclusive
